# ELG1 genotox: genotoxicity induction in ELG1-luciferase HEK293T cells; HEK293T ELG1-luciferase reporter, luminescence, 16 h; Potency, µM (series often up to 46 µM), for the others: at the highest dose activity change, positive = activation, actives largely listed as activators; hit rate 1.3% among 330,000; AID 504466; note: % of control where 0% means no effect; nearly all actives have a fitted effect of over 60% in size
#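 Cells (2,000/well) expressing the ELG1-luciferase fusion are dosed by pin tool and kept 16 hr at 37 °C, 5% CO2. Signal comes from ONE-Glo luciferase reagent after 30 min at room temperature.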
# SMN2 splice enh: SMN2 splice variant enhancement; HEK293 SMN2-luciferase splicing reporter, luminescence, 30-36 h; Potency, µM (doses to about 46.1 µM), inactives show at the top dose activity change, positive = activation, usual class: activators; hit rate 2.8% among 210,000; note: % of control where 0% means no effect; nearly all actives have a fitted effect of over 55% in size
#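 HEK293 cells carry an SMN2 […]–luciferase reporter in which exon 7 inclusion puts luciferase in frame. Cells were plated 10-12 h before compound addition, then incubated 30-36 h at 37C. ONE-Glo luminescence was read; sodium butyrate at 4.5 mM final served as control.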
# FLuc counter: counter-screen for miR-21 project: firefly luciferase inhibitors or activators | purified FLuc, Km substrates, luminescence inhibition | Potency, µM (highest dose often 57.5 µM), for the others: top-dose activity change, negative = inhibition, usual class: inhibitors | hit rate 6.9% among 360,000 | AID 588342;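 note: plate controls were vehicle for no effect and reference inhibitor for full effect; nearly all actives have a fitted effect of over 55% in size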
# Target sequence (P08659 whole entry, looked up): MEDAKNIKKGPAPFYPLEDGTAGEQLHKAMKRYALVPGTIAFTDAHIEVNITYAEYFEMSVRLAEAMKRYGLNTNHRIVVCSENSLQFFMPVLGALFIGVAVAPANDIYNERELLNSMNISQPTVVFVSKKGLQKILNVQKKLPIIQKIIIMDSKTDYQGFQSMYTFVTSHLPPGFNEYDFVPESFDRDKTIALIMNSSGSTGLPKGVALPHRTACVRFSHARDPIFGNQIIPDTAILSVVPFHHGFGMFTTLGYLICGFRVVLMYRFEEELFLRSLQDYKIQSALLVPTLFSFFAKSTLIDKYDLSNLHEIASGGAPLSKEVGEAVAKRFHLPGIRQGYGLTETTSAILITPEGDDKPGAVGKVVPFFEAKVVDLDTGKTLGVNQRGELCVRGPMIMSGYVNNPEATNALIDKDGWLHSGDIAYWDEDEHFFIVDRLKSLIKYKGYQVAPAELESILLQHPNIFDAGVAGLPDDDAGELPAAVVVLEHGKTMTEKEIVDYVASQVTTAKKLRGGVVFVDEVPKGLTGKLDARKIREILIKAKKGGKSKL
#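 Biochemical qHTS of compounds, final roughly 60 µM downward over six points, against 10 nM purified firefly luciferase using Km concentrations of substrates (10 uM D-luciferin, 10 uM ATP) in Tris acetate pH 7.5 buffer; luminescence output.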
# Rab9 promoter act: activators of Rab9 promoter; Huh7 Rab9 promoter-luciferase reporter, luminescence, 24 h; Potency, µM (highest dose often 9.22 µM), without a hit: at the top dose activation, negative = inhibition, actives largely listed as activators; hit rate 2.8% among 320,000; AID 485297; note: % of control where 0% means no effect; nearly all actives have a fitted effect of over 60% in size
#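 Huh7 cells stably carrying Rab9 promoter–luciferase reporter, plated 1500 cells/well, compound added after 2 h and incubated 24 h at 37 °C; luciferase luminescence then read after 10 min with detection reagent.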
# ELG1 DNA repair: inhibitors of ELG1-dependent DNA repair in HEK293T cells; HEK293T ELG1-luciferase reporter, luminescence, 16 h; DNA damage induced by 5-fluorouridine; Potency, µM (series often up to 46.1 µM), without a hit: at the top dose activity change, negative = inhibition, usual class: inhibitors; hit rate 2.3% among 330,000; AID 504467; note: % is set by controls: 0 for no effect and ±100 for the full control effect; nearly all actives have a fitted effect of over 55% in size
#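 Cells (2,000 per well) received 5-fluorouridine plus test compound or DMSO and were incubated 16 hr at 37 °C, 5% CO2. Luciferase activity was read by luminescence 30 min after ONE-Glo addition; signal suppression marked inhibition of damage-induced ELG1 function.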
# NPC1 promoter act: NPC1 promoter activation. Huh7 NPC1 promoter luciferase reporter, 24 h. Potency, µM (top dose mostly 9.22 µM), inactives show at the highest dose activation, usual class: activators. hit rate 2.4% among 320,000. AID 485313; note: % of control where 0% means no effect; nearly all actives have a fitted effect of over 60% in size
#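 Compounds in DMSO were transferred onto Huh7 NPC1-luciferase reporter cells pre-incubated 2 h; after 24 h at 37 °C, Amplite reagent was dispensed and luminescence recorded 10 min later.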
# Active calls of the source: *; ? = inconclusive; · = no result given; [ ] = dose if it differs, or a comment. Compounds with a hit are over-represented: about 9.2% of the library has one in this group of screens. Calls come from the whole dose curve; as a rule, active = well fitted curve in the direction sought with a large enough effect; inconclusive = small, poorly fitted or top-dose-only effect, or another doubt; inactive = no such curve, though single readings can be large; an effect the other way counts as inactive or inconclusive. Potency is the fitted concentration of half-maximal effect.
SMILES,ELG1 genotox,SMN2 splice enh,FLuc counter,Rab9 promoter act,ELG1 DNA repair,NPC1 promoter act
CC(C)(C)OC(=O)NCCCCCNC(=O)c1nc[nH]c1C(=O)N1CCN(c2ccccc2)CC1,-7%,·,·,·,?,·
Cc1c(C(=O)N2CCCCC2)c(S(=O)(=O)N2c3ccccc3CC2C)c(C)n1C (stereo unspecified),-3%[9.26 µM],·,1%,6%,1%,-2%
COc1cc(-c2noc(-c3nnn(-c4ccc(Cl)cc4)c3C)n2)cc(OC)c1OC,·,·,-4%,·,·,·
CC1=NN(C(=O)COc2ccc(C)c(C)c2)C(O)(c2ccc(Cl)cc2)C1 (stereo unspecified),-3%,6%,-2%,0%,-2%,-1%
C=CCn1cccc(C(=O)Nc2ccc(OC)c(Cl)c2)c1=O,9%,·,19µM*,?,?,?
CC(=O)c1cccc(NC(=O)c2ccc(N(C)S(=O)(=O)c3ccc(C)cc3)cc2)c1,-17%,·,-3%,4%,16µM*,1%
Cc1ccc(C(=O)COC(=O)c2cccs2)cc1,?,?,0.15µM*,0.45µM*,?,0.79µM*
CCOC(=O)c1c(NC(=O)CN(CC)CC)sc2c1CCN(C(=O)OCC)C2,-26%,-30%,-1%,-7%,?,-1%
O=C(Nc1ccc(-c2noc(CCc3ccccc3)n2)cc1)c1cccnc1,-8%,-53%,?,2%,23µM*,0%
O=C(/C=C/c1cccc2ccccc12)c1ccncc1,-6%,-61%,9.5µM*,-8%,26%,-8%
O=Nc1ccc(NOC(=O)c2ccc(Br)cc2)cc1,-2%,3%,0.076µM*,-5%,3%,3%
CCC1CCCCN1C(=O)CSc1nc2c([nH]c3ccccc32)c(=O)n1C (stereo unspecified),-9%,-20%,2%,-2%,23µM*,0%
Cn1nc(C(=O)NCc2cccc(F)c2)cc1C(=O)NCc1cccc(F)c1,-2%,·,1%,-10%,12µM*,-3%
O=[N+]([O-])c1cccc(/C=N\Nc2ccc3ccccc3n2)c1O,·,-11%[9.22 µM],·,·,·,·
Cc1nnc(N2CCCC(C(=O)NCc3ccccc3)C2)c2nn(-c3ccccc3)c(C)c12 (stereo unspecified),·,·,-9%,·,·,·
O=C1C=CC(=O)N1CCCCCCN1C(=O)C=CC1=O,-18%,-69%,?,-32%,23µM*,-27%
CN(C(=O)CSc1nc2ccc(NC(=O)c3cccs3)cc2s1)c1ccccc1,·,·,-16%,·,·,·
CC(C)CC(=O)Nc1ccc(-c2nc3ccccc3c(=O)[nH]2)cc1,6.5µM*,3.2µM*,2.4µM*,0.89µM*,?,1.1µM*
CCOc1cccc(/C=C/c2ccc3cccc(O)c3n2)c1OC,21µM*,·,4.8µM*,12%[1.84 µM],?,3.2µM*
COc1cccc(-c2csc(N3CCN(CC(=O)Nc4ccc5c(c4)OCO5)CC3)n2)c1,-6%,-41%,-13%,-2%,?,0%
Cc1ccc(C(=O)ONc2ccc(N=NC(=O)c3ccccc3O)cc2)cc1,?,-42%,12µM*,?,?,20%
C[C@H]1Cc2c(-c3ccccc3)nc3c(c2CO1)CN(C(=O)c1ccco1)CC3,·,3%[9.22 µM],·,·,·,·
CCN(C[C@H]1N[C@@](CC)(C(=O)OC)[C@H]2C(=O)N(Cc3ccccc3)C(=O)[C@@H]12)C(=O)c1ccc(F)cc1,-6%,·,·,·,16µM*,·
CC(=O)Nc1ccc(NC(=S)NC(=O)c2oc3ccccc3c2C)cc1,10%,-24%,0%,6%,12%,1%
COC(=O)/C=C1\S/C(=N/N=C/c2ccccc2)NC1=O,0%,6%,6µM*,-3%,20%,2%
SMILES,ELG1 genotox,SMN2 splice enh,FLuc counter,Rab9 promoter act,ELG1 DNA repair,NPC1 promoter act
Cc1ccc(-c2cc3onc(-c4ccccc4)c3c(=O)n2C)cc1,?,·,0.13µM*,?,?,?
N#CCCN(C(=O)COC(=O)c1ccc(S(=O)(=O)N2CCCC2)cc1)c1cccc(Cl)c1,-1%,·,10%,2%,?,-2%
CC(/C=C/c1ccc2c(c1)OCO2)=N/NC(=O)c1cccnc1,-3%,?,?,-1%,16%,3%
CCc1ccc(Oc2cc(C)nc(N)n2)cc1,?,10µM*,4.3µM*,3.2µM*,?,3.2µM*
O=S1(=O)CCOCCN1Cc1ccc(Cl)cc1Cl,-1%,·,-4%,2%,-1%,-3%
COc1ccccc1C(=O)Nc1ccc(OC(C)C(=O)N2CCOCC2)cc1 (stereo unspecified),4%,·,-1%,0%,4%,0%
Nc1c(C(=O)NCCc2ccccc2)sc2nc(N3CCOCC3)c3c(c12)CCCC3,-5%,-16%,0%,14%,-16%,-3%
Cc1ccc(N=Nc2cc(C)ccc2O)c(C)c1,?,·,4.8µM*,?,?,?
COc1ccccc1-c1oc2ccccc2c1C#CC1(O)CCCCC1,0%,·,·,·,23%,·
CC(C)CC1NC(=O)N(Cc2cc(=O)n3ccsc3n2)C1=O (stereo unspecified),0%,1%,0%,-13%,2%,-3%
CC(/C=N/Nc1ccc2nncn2n1)=C\c1ccccc1,5%,·,15µM*,12%,?,2%
CCCCCC(=O)Nc1ccc(N2CCN(CC)CC2)c(Cl)c1,18µM*,?,?,28%,?,?
O=C(Nc1ccc2oc(-c3ccncc3)nc2c1)c1ccccc1F,3%,-38%,?,23%,26%,28%
CC(=O)c1cnc2nc(SCc3ccccc3)nn2c1C,?,·,·,3.5µM*,?,4.5µM*
O=C(NCCSCc1ccco1)Nc1cccc(Cl)c1,10%,?,17µM*,?,?,?
CCCC(=O)N(CCN1CCOCC1)c1nc2cc(C)c(C)cc2s1,?,·,-12%,2.2µM*,?,2.5µM*
